Our source for the outcome and AC50 values is PubChem BioAssay (EPA / NIEHS).

Records with an inconclusive call do not appear. Active and inactive are the calls of the source. How the source made its calls, unless noted: active means hit-call score of the fitted dose curve at least 0.9, where 1 is the maximum; inconclusive means response in the unintended direction; inactive means score below 0.9.

Assay [1] in a line: ATG_M_19_CIS: Attagene CIS-FACTORIAL HepG2 Assay for M19 Transcription Factor (Internal Marker) (AID 2282939; active means hit-call score of the fitted dose curve at least 0.9, where 1 is the maximum; inactive means score below 0.9). The following applies: HepG2 Attagene CIS-FACTORIAL M19 internal marker reporter; actives raise or lower the signal. The method in brief:
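Signals come from fluorescence of labelled reporter-specific PCR fragments resolved by capillary electrophoresis, following 24 h treatment of HepG2 cells transfected with cis-promoter reporter units; activity was fitted in both directions relative to DMSO.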

Assay [2] can be described thus: ATG_GRE_CIS: Attagene CIS-FACTORIAL HepG2 Assay for human Glucocorticoid Response Elements (GRE) (AID 2282947; active means hit-call score of the fitted dose curve at least 0.9, where 1 is the maximum; inactive means score below 0.9). The following applies: HepG2 GRE cis-reporter, Attagene multiplex mRNA; actives raise or lower the signal. The method in brief: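 Following 24 h chemical exposure of transiently transfected HepG2 cells, total RNA was reverse-transcribed and reporter cDNA amplified, fluorescently labelled and sized by capillary electrophoresis. Signal gain or loss was fitted relative to DMSO vehicle.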

Assay [3] deals with Hepatocyte nuclear factor 6 (Homo sapiens) (UniProt Q9UBC0). In words: ATG_HNF6_CIS: Attagene CIS-FACTORIAL HepG2 Assay for human Hepatocyte Nuclear Factor 6 (HNF6) (AID 2282952; active means hit-call score of the fitted dose curve at least 0.9, where 1 is the maximum; inactive means score below 0.9). The conditions noted are these: HepG2 Attagene cis-factorial HNF6 reporter transcription; actives raise or lower the signal. The method in brief:
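Reporter mRNA induction or loss in HepG2 after 24 h exposure; transient cis-MRTU transfection; fragments quantified by capillary electrophoresis; bidirectional analysis, DMSO as negative control.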

Assay [4] is described as follows: ATG_MRE_CIS: Attagene CIS-FACTORIAL HepG2 Assay for human Metal Responsive Element (MRE) (AID 2282954; active means hit-call score of the fitted dose curve at least 0.9, where 1 is the maximum; inactive means score below 0.9). The conditions noted are these: HepG2 MRE cis-reporter transcription, Attagene multiplex; actives raise or lower the signal. The method in brief: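 Step one: transfect HepG2 with cis-regulated reporter units. Step two: dose 24 h. Step three: isolate RNA, RT-PCR, 6-FAM label, HpaI digest, capillary electrophoresis. Fit bidirectionally to DMSO.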

Assay [5] in a line: ATG_PBREM_CIS: Attagene CIS-FACTORIAL HepG2 Assay for human Phenobarbital-responsive Enhancer Module (PBREM) (AID 2282955; active means hit-call score of the fitted dose curve at least 0.9, where 1 is the maximum; inactive means score below 0.9). The following applies: HepG2 PBREM cis-reporter, Attagene multiplexed transcription; actives raise or lower the signal. The method in brief: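 After a 24 h incubation with test chemical, transfected HepG2 cells yield total RNA; reporter-specific RT-PCR products are fluorescently labelled, HpaI-digested and resolved by capillary electrophoresis against ROX size standards.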

Assay [6] can be described thus: ATG_TGFb_CIS: Attagene CIS-FACTORIAL HepG2 Assay for human Transforming Growth Factor (TGF) (AID 2282967; active means hit-call score of the fitted dose curve at least 0.9, where 1 is the maximum; inactive means score below 0.9). The conditions noted are these: HepG2 Attagene CIS TGFb reporter, mRNA transcription; actives raise or lower the signal. The method in brief:
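Bidirectional fitting relative to DMSO gave the endpoint. Underlying data: reporter mRNA from HepG2 cells carrying transiently transfected cis-regulated reporter constructs, harvested 24 h after dosing and analyzed by RT-PCR and capillary electrophoresis.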

Assay [7] has as its target Hepatocyte nuclear factor 4-alpha (Homo sapiens) (UniProt P41235). In words: ATG_HNF4a_TRANS: Attagene TRANS-FACTORIAL HepG2 Assay for human Hepatocyte Nuclear Factor 4 alpha (HNF4a) (AID 2282982). The following applies: HepG2 HNF4a transactivation reporter, mRNA readout. In short, it runs like this:
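Cells used were human HepG2, transiently carrying GAL4-UAS reporter units read out against exogenous NR-GAL4 chimeras. Reporter transcript levels after 24 h dosing were quantified by fluorescent RT-PCR and capillary electrophoresis.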

The nature of assay [8]: ATG_M_32_TRANS: Attagene TRANS-FACTORIAL HepG2 Assay for M32 Transcription Factor (Internal Marker) (AID 2282984).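 Further: transcript level of a background control reporter unit measured by RT-PCR and capillary electrophoresis.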 The following applies: HepG2 Attagene TRANS M32 internal marker reporter. In short, it runs like this: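 Human hepatoma HepG2, transient MRTU transfection, 24 h treatment. RNA → RT-PCR → fluorescent primer extension → HpaI digest (2 h, 37 C) → CE. Positive-direction fit vs DMSO.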

The target of assay [9] is Retinoic acid receptor RXR-alpha (Homo sapiens) (UniProt P19793). In words: ATG_RXRa_TRANS: Attagene TRANS-FACTORIAL HepG2 Assay for human Retinoid X Receptor alpha (RXRa) (AID 2283012). The method in brief:
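HepG2 cells transiently transfected with GAL4-UAS reporter units and chimeric RXRa-Gal4 protein, treated 24 h. Reporter mRNA measured by RT-PCR, fluorescent labelling, HpaI digestion and capillary electrophoresis. Induction fitted against DMSO.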

For assay [10], the target named is human Retinoid X Receptor beta (RXRb), RXRB (gene 6257) (UniProt P28702). In words: ATG_RXRb_TRANS: Attagene TRANS-FACTORIAL HepG2 Assay for human Retinoid X Receptor beta (RXRb) (AID 2283013). The method in brief: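 HepG2 cells were transiently transfected with multiplexed GAL4-UAS reporters and a chimeric RXRb-Gal4 construct, then exposed for 24 h. Reporter mRNA was quantified by RT-PCR, FAM labeling, HpaI digestion and capillary electrophoresis; gain of signal was scored against DMSO.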
Sequence of human Retinoid X Receptor beta (RXRb), RXRB (gene 6257) (P28702 whole entry, looked up, the tested form may be a part): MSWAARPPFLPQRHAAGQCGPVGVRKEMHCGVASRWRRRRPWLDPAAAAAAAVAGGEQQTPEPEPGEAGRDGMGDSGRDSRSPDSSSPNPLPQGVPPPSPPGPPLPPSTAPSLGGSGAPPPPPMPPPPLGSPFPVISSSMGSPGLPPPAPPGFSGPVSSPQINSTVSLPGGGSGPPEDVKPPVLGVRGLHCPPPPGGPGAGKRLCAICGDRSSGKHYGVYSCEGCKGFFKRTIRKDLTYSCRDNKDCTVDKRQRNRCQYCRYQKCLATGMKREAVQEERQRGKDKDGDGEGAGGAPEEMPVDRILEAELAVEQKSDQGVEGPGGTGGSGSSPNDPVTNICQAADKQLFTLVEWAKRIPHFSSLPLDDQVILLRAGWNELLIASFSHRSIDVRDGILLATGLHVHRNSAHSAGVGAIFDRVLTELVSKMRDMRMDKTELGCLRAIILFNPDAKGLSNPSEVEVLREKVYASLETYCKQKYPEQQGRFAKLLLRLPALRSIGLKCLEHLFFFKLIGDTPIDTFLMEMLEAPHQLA

A short description of assay [11]: TOX21_p53_BLA_p2_viability: Viability Assessment in the Tox21 HCT-116 p53 Agonism Beta-lactamase Assay, Phase 2 (AID 2283591).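 Further: actives lower the ATP signal meaning cytotoxicity.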 In short, it runs like this:
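HCT-116 p53-bla cells (4000/well) rested 5 h at 37C, then received compounds in DMSO (217-fold dilution) for 16 h at 37C, 5% CO2. After the CCF4 read, CellTiter-Glo was added; ATP luminescence was read after 30 min at room temperature.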

Assay [12] addresses Cellular tumor antigen p53 (Homo sapiens) (UniProt P04637). In words: TOX21_p53_BLA_p2_ratio: Tox21 HCT-116 p53 Agonism Beta-lactamase Assay, Ratio, Phase 2 (AID 2283592). The method in brief:
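An inducible beta-lactamase reporter in HCT116 cells signals p53 pathway activation. After 16 h chemical exposure at 37C, cells load CCF4-AM substrate for 2 h at room temperature; activity is the cleaved/uncleaved emission ratio relative to DMSO.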

The target is the same in assay [13]. In words: TOX21_p53_BLA_p3_ratio: Tox21 HCT-116 p53 Agonism Beta-lactamase Assay, Ratio, Phase 3 (AID 2283596). In short, it runs like this:
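HCT116 p53-bla cells (4000/well) given compound in DMSO (217-fold dilution) after 5 h, incubated 16 h at 37C. CCF4-AM substrate 2 h at room temperature; 460/530 nm emission ratio, gain fitted against DMSO.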

Assay [14] shares this target. In words: TOX21_p53_BLA_p5_ratio: Tox21 HCT-116 p53 Agonism Beta-lactamase Assay, Ratio, Phase 5 (AID 2283599). In short, it runs like this:
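HCT-116 cells carrying a p53-inducible beta-lactamase reporter were seeded at 4000 cells/well and dosed after 5 h with compound in DMSO (217-fold dilution). After 16 h at 37C, CCF4-AM substrate was added for 2 h, and the 460/530 nm emission ratio was scored as gain-of-signal versus DMSO.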

A short description of assay [15]: TOX21_p53_BLA_p5_viability: Viability Assessment in the Tox21 HCT-116 p53 Agonism Beta-lactamase Assay, Phase 5 (AID 2283600). In short, it runs like this:
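Counter-readout for cytotoxicity: ATP-dependent luminescence from CellTiter-Glo, read in the beta-lactamase wells after 30 min at RT, following a 16 h compound exposure at 37C.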

The target in assay [16] is Cellular tumor antigen p53 (Homo sapiens) (UniProt P04637). In words: TOX21_p53_BLA_p4_ratio: Tox21 HCT-116 p53 Agonism Beta-lactamase Assay, Ratio, Phase 4 (AID 2283601). In short, it runs like this: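 HCT116 cells carrying an inducible beta-lactamase reporter were plated at 4000 cells/well, rested 5 h, then exposed to compounds in DMSO (217-fold dilution) for 16 h at 37C. CCF4-AM substrate was loaded 2 h at room temperature; 460/530 nm emission ratio scored gain-of-signal versus DMSO.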
Sequence of Cellular tumor antigen p53 (Homo sapiens) (P04637 whole entry, looked up): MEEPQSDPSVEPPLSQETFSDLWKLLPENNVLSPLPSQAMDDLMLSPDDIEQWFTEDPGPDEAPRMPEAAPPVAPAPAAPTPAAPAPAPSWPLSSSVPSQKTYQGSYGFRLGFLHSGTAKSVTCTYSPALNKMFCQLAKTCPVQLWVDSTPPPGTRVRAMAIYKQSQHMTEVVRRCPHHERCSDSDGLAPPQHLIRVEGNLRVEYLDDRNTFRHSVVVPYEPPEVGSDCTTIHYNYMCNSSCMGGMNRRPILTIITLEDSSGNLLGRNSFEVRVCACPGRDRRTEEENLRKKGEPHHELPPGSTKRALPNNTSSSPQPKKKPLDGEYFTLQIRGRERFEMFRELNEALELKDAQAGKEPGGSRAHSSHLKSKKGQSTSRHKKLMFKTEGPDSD

The target in assay [17] is X-box-binding protein 1 (Homo sapiens) (UniProt P17861). In words: ATG_Xbp1_CIS: Attagene CIS-FACTORIAL HepG2 Assay for human X-box Binding Protein 1 (XBP1) (AID 2282972; active means hit-call score of the fitted dose curve at least 0.9, where 1 is the maximum; inactive means score below 0.9). The conditions noted are these: HepG2 XBP1 cis-element reporter, Attagene multiplex; actives raise or lower the signal. The method in brief:
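Fluorescence-labelled cDNA fragments from reporter transcripts, separated by capillary electrophoresis, give the signal. Source: HepG2 cells transfected with promoter-driven reporter units, harvested 24 h post-dose. DMSO served as reference for bidirectional curve fitting.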

Assay [18] is described as follows: ATG_M_06_TRANS: Attagene TRANS-FACTORIAL HepG2 Assay for M06 Transcription Factor (Internal Marker) (AID 2282983). The conditions noted are these: HepG2 Attagene TRANS M06 internal marker reporter. In short, it runs like this: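 Measured by capillary electrophoresis of fluorescently labelled RT-PCR products, this endpoint reflects reporter mRNA in HepG2 cells harbouring exogenous NR-GAL4 reporter constructs after 24 h exposure, with DMSO as baseline.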

The nature of assay [19]: ATG_NF_kB_CIS: Attagene CIS-FACTORIAL HepG2 Assay for human Nuclear Factor Kappa B (NF-kB) (AID 2282991; active means hit-call score of the fitted dose curve at least 0.9, where 1 is the maximum; inactive means score below 0.9). The following applies: HepG2 Attagene cis-factorial NF-kB reporter mRNA; actives raise or lower the signal. In short, it runs like this:
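HepG2, transient multi-reporter transfection, cis promoter elements (endogenous TFs). 24 h exposure. Total RNA → RT → PCR → 6-FAM label → HpaI → CE. Gain/loss vs DMSO.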

For assay [20], the target named is Retinoic acid receptor alpha (Homo sapiens) (UniProt P10276). In words: ATG_DR5_RAR_CIS: Attagene CIS-FACTORIAL HepG2 Assay for human Retinoic Acid Receptor Alpha (RARE), DR5 submotif (AID 2282934; active means hit-call score of the fitted dose curve at least 0.9, where 1 is the maximum; inactive means score below 0.9). The following applies: HepG2 Attagene cis-factorial RARE DR5 reporter, mRNA; actives raise or lower the signal. In short, it runs like this: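 HepG2 cells transiently transfected with multiplexed reporter units under cis (DR5 RARE) promoters, so endogenous transcription factor activity is measured. After 24 h compound exposure, reporter mRNA is quantified by RT-PCR with fluorescent labelling and capillary electrophoresis; bidirectional fitting versus DMSO.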
Sequence of Retinoic acid receptor alpha (Homo sapiens) (P10276 whole entry, looked up): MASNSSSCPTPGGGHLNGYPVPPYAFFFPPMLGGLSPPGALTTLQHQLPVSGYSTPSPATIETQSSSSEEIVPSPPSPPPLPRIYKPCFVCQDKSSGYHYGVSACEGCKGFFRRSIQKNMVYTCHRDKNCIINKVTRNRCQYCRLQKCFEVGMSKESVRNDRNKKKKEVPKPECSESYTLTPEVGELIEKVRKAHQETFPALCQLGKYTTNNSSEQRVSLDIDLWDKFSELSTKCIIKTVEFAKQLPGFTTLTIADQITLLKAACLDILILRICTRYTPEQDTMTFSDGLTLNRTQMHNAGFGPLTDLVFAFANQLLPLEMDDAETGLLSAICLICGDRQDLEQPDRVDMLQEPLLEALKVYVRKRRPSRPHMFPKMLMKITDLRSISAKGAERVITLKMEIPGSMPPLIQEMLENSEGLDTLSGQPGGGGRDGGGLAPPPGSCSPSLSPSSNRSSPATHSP

Sequence of X-box-binding protein 1 (Homo sapiens) (P17861 whole entry, looked up, the tested form may be a part): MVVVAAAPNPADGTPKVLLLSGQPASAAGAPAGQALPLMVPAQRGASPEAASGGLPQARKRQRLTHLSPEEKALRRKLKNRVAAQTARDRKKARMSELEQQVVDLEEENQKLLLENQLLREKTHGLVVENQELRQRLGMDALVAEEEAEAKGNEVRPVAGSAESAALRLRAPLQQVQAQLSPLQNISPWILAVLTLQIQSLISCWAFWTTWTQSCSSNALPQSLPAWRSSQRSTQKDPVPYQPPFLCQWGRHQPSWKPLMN
Sequence of Retinoic acid receptor RXR-alpha (Homo sapiens) (P19793 whole entry, looked up, the tested form may be a part): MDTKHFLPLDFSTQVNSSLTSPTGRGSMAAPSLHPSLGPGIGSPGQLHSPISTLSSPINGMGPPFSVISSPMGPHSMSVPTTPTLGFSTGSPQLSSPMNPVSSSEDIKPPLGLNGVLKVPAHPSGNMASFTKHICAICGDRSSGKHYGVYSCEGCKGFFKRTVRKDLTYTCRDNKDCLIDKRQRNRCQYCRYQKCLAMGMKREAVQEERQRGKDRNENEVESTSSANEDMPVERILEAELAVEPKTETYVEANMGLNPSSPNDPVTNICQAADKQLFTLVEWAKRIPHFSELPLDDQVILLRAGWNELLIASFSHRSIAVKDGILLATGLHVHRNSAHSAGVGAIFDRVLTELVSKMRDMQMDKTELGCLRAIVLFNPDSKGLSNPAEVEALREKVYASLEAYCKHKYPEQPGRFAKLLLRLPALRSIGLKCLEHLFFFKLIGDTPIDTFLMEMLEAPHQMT
Sequence of Hepatocyte nuclear factor 6 (Homo sapiens) (Q9UBC0 whole entry, looked up, the tested form may be a part): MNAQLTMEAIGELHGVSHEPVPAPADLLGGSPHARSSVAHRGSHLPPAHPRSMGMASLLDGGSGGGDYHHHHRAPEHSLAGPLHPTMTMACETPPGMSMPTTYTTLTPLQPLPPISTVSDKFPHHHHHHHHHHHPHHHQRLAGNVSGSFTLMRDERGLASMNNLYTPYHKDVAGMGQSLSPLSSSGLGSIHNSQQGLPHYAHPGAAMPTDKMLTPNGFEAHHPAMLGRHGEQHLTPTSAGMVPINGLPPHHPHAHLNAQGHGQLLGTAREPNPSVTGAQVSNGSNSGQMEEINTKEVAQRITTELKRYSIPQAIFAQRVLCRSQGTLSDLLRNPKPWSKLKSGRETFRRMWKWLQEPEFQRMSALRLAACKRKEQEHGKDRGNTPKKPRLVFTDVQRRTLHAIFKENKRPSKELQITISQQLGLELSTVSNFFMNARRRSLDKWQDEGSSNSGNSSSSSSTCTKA
Sequence of Hepatocyte nuclear factor 4-alpha (Homo sapiens) (P41235 whole entry, looked up, the tested form may be a part): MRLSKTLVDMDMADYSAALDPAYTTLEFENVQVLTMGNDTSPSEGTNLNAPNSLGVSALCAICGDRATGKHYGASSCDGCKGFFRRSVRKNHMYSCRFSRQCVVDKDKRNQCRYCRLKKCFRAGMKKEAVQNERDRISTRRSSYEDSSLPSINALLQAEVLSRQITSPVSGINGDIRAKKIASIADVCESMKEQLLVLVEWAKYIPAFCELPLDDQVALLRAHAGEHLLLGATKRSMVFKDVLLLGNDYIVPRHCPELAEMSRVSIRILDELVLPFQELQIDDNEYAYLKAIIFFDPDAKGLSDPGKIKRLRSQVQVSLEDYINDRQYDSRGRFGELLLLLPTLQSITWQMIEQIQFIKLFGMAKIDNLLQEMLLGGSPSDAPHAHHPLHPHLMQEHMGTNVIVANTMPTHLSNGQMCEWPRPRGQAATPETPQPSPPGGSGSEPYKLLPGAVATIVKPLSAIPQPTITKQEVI

Broadly, the AC50 is the concentration at which the activity in the assay is half-maximal. Turning to `O=C(O)Cc1c[nH]c2ccccc12`, the compound was called inactive in assay [1], in [2], in [3], in assay [4], in assay [5] and in [6]. In addition, the call in assay [7], in assay [8], in [9], in [11], in [12] and in assay [13] was inactive. Besides, the outcome in assay [14], in assay [15] and in assay [16] was inactive. Besides, the AC50 in assay [10] is 73.7 µM (active).
As for `c1ccc2c(c1)Oc1ccccc1S2`, the compound was called inactive in [1], in [2], in assay [3], in [4], in assay [5] and in [6]. The result in assay [17], in assay [18], in [8], in assay [19], in assay [9] and in assay [10] was inactive. In addition, the compound was called inactive in assay [11], in [12], in [14] and in [16].
For `CCCCCCC(O)CCCCCCCCCCC(=O)OC` (stereo not given), the compound was called inactive in assay [20], in assay [2], in assay [4], in assay [5], in [17] and in assay [7]. The result in assay [18], in assay [8], in [19], in [9], in [11] and in assay [12] was inactive. Besides, the outcome in assay [14], in assay [15] and in assay [16] was inactive. In addition, the AC50 was 100 µM (active) in assay [6] and 53.5 µM (active) in assay [10].
For the compound `OCCOCCOCCOCCOCCO`, the compound was classed as inactive in [20], in assay [3], in [4], in [6], in [17] and in assay [18]. Further, the outcome in assay [8], in assay [12], in [13], in [14], in assay [15] and in assay [16] was inactive.
For `O=C(CC(C(=O)OC1CCCCC1)S(=O)(=O)O)OC1CCCCC1` (stereo not given), the result in assay [20], in assay [2], in assay [3], in assay [4], in [5] and in [7] was inactive. Moreover, the compound was classed as inactive in assay [18], in assay [8], in [19], in assay [10], in [11] and in assay [12]. The outcome in assay [13], in [14], in assay [15] and in assay [16] was inactive.
`COC(=O)/C=C\C(=O)OC`: the result in assay [20], in [4], in assay [5], in assay [6], in assay [17] and in [7] was inactive. In addition, the compound was classed as inactive in [18], in assay [10], in assay [12], in assay [14], in [15] and in assay [16]. Further, the AC50 in assay [2] and in assay [3] was 128 µM (active) each time.
Turning to `COC(=O)[C@]1(C)CCC[C@@]2(C)[C@H]1CC=C1C=C(C(C)C)CC[C@@H]12`, the compound was called inactive in [20], in assay [2], in [3], in [5], in [17] and in assay [18]. Also, the compound was classed as inactive in assay [8], in assay [19], in assay [9], in [10], in assay [11] and in assay [12]. For the same compound, the result in assay [13] was inactive. For the same compound, the half-maximal activity concentration (AC50) in assay [4] was 66.1 µM (active).
Turning to `O=C(C(=O)c1ccccc1)c1ccccc1`, the outcome in [1], in assay [2], in assay [3], in assay [4], in assay [5] and in assay [6] was inactive. Moreover, the compound was called inactive in assay [17], in assay [7], in assay [8], in assay [19], in [12] and in assay [13]. Besides, the result in assay [16] was inactive.
On to `CCC(C)NC(N)=O` (stereo not given), for which the compound was classed as inactive in [1], in assay [3], in assay [4], in [5], in assay [6] and in assay [17]. For the same compound, the result in assay [18], in assay [8], in assay [19], in assay [9], in assay [12] and in assay [13] was inactive.
